Insulin prom up: MIN6 insulin promoter up-regulation; 0.3% of 190,000 active; AID 1625; z-score at 5 µM; MIN6 insulin promoter-GFP reporter, high-content imaging; stronger effect = higher value;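 active = z-score above 3 at 5 µM with at least 500 cells counted in the well; inconclusive = wells under 500 cells, flagged as cytotoxic or low count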
Insulin prom inh: TRM-6 insulin promoter activity inhibition. TRM-6 cells (human fetal islet line), insulin promoter-eGFP reporter, imaging; reporter expression induced with tamoxifen. inhibition, % at 2 µM. 0.9% of 130,000 active;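 active = inhibition above the mean plus 3 SD, with well images judged a real hit on visual review, cut at about 60% in these data, passing the limit was not always enough; inconclusive = inhibition over the cutoff but images rejected on review; inactive = inhibition not above the cutoff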
Autophagy HCS: modulators of autophagy | MEF GFP-LC3 puncta imaging; test concentration mostly 10 µM | calls only at 10 µM (by protocol) | 0.98% of 190,000 active | AID 463193;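 active = percentage of spot-positive cells more than 3 SD above its plate mean, without a fluorescence outlier flag or 80% toxicity; inconclusive = no clear call, values can overlap the other calls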;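 note: spot-positive cell cutoff set from DMSO-treated cells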
Lmaj promast: Leishmania major promastigote growth inhibition; AID 1063; Leishmania major promastigotes, resazurin fluorescence viability; inhibition, % at 10 µM; 9% of 200,000 active; in the data active = inhibition above about 50%;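 note: promastigotes grown with compound for 44 hours at 28 °C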
WT yeast gro inh: growth inhibition of WT yeast, mitochondrial fusion screen; 2.1% of 190,000 active; AID 1362; inhibition, % at 10 µM; mitochondrial fusion phenotypic screen, WT strain; in the data active = inhibition above about 58%; tested in S. cerevisiae
* marks the source's active call; other numbers are inactive results; i = inactive; ? = inconclusive; . = not tested or not shown; + = active, no number. Shown are actives, neighbours in structure and some others; about 11% of the full set was active somewhere.

SMILES | Insulin prom up | Insulin prom inh | Autophagy HCS | Lmaj promast | WT yeast gro inh
CC(=O)c1ccc(OCC(O)CNCc2ccc3c(c2)OCO3)cc1 (configuration not stated) | 0.24 | . | . | . | .
CC(C)(C)SCCNC(=O)Nc1ccccc1 | -0.56 | 14 | i | 54* | 10
COc1ccc2c(c1)/C(=N/OC(=O)c1cccs1)CCC2 | 0.4 | 46 | i | 4 | 71*
CCN(CC)CCCC(C)NC(=O)c1cccc(S(=O)(=O)N2CCc3ccccc32)c1 (configuration not stated) | 0.07 | . | i | 48 | 6
Cc1ccc(C)c(SCC(=O)Nc2nnc(-c3ccccc3)o2)c1 | 0.26 | 59 | i | -4 | 73*
O=C(N/N=C/c1cc(Br)ccc1O)Nc1ccccc1 | -4.9 | 27 | i | 12 | 32
O=C(CCCCCn1c(=S)[nH]c2cc3c(cc2c1=O)OCO3)N1CCN(C(=O)c2ccco2)CC1 | -0.31 | -19 | i | 1 | 69*
CCCCOc1ccc2c(c1)/C(=C(\C(Cl)=C(Cl)Cl)[N+](=O)[O-])N2 | 0.02 | . | i | 9 | -11
COc1cc(OC)c(N(C)S(=O)(=O)c2cccc(C(=O)OCC(=O)NCc3ccco3)c2)cc1Cl | 0.23 | . | i | 53* | -16
COC(=O)N/N=C/c1cn(CCCOc2ccccc2)c2ccccc12 | 0.12 | -28 | i | 54* | 5
COc1ccc(C)cc1Nc1ccc(C(=O)O)cc1[N+](=O)[O-] | -0.37 | . | i | -1 | -6
CC(=O)c1ccc(N2CCN(C(C)C(=O)NC3CCCc4ccccc43)CC2)cc1 (configuration not stated) | 0.01 | -47 | i | 4 | 7
COc1cc(OC)cc(C(=O)NCCCN2CCN(CCCNC(=O)c3cc(OC)cc(OC)c3)CC2)c1 | -0.1 | 22 | i | 15 | -6
O=c1c2ccccc2nc(SCc2nnc(-c3ccccc3)o2)n1-c1ccc(F)cc1F | -0.45 | 3 | i | 78* | 15
Clc1ccc2nc(C3CCN(Cc4ccccc4)CC3)[nH]c2c1 | -0.97 | 42 | i | 88* | -1
COc1ccc(CNc2nc(NCc3ccc(OC)c(OC)c3)n(C(=O)c3cccs3)n2)cc1OC | 0.8 | -5 | i | 97* | 15
Cc1ccc(S(=O)(=O)N2C(=O)CCC2C(=O)Nn2cnnc2)cc1 (configuration not stated) | 1 | . | i | -4 | -9
CCC(=O)c1ccc(OCC(O)CNCc2ccc(F)cc2)cc1 (configuration not stated) | 0.7 | . | i | 80* | -6
CC(C)C(=O)c1cn(CC(=O)NCC2CCCO2)c2ccccc12 (configuration not stated) | 0.57 | . | i | -6 | 9
C=CCOc1c(Cl)cc(CNc2ccc(N(C)C)cc2)cc1OC | 1.2 | -27 | i | 101* | 54
Cc1ccc(-n2cc(-c3ccccc3)c3c(N4CCN(C)CC4)ncnc32)cc1 | -0.74 | 58 | i | 27 | 62*
Cc1nn(CC(=O)Nc2ccc3c(c2)nc(CCN2CCCCC2)n3C)c(=O)c2ccccc12 | -1 | -7 | i | 3 | -12
CNc1nc(C)nc(-n2nc(C)cc2C)n1 | -0.59 | i | i | -6 | 5
CCCc1cc(C(=O)Nc2cccc(C(C)=O)c2)no1 | 0.2 | . | . | -7 | 9
CCN(CC)CCCNC(=O)CSc1c2c(nc3cc(Cl)ccc13)CCCC2 | -2.2 | 19 | i | 100* | -5
SMILES | Insulin prom up | Insulin prom inh | Autophagy HCS | Lmaj promast | WT yeast gro inh
CCN(CC)C(=O)C1CCN(CC2CC=CCC2)CC1 (configuration not stated) | 0.22 | 7 | i | 84* | -11
CCOC(=O)c1c(-c2ccc(C)cc2)csc1NC(=O)/C(C#N)=C/c1ccc(O)c(OC)c1 | . | -167 | + | -7 | 6
COc1ccc(-n2cc(C(=O)O)c3ccccc3c2=O)cc1 | -0.23 | -76 | i | -8 | -1
CN(C)CCCOc1cccc(Cl)c1 | 0.3 | 57 | i | -1 | -25
O=C(OCC(=O)N1CCN(C(=O)c2ccco2)CC1)c1ccccc1 | -0.4 | . | i | -2 | -7
CN(NS(=O)(=O)c1ccc(Br)cc1)c1nc(C(F)(F)F)nc2ccccc12 | 0.05 | 15 | i | 13 | 77*
NC(=O)c1cccnc1Oc1cccc(Cl)c1 | -0.13 | 8 | i | -6 | -3
N#Cc1ccsc1NC(=O)COc1ccc(-c2nnco2)cc1 | 0.17 | 65* | i | -8 | -10
CN1C(=O)NC(c2ccccc2)(C(F)(F)F)S/C1=C(/C#N)c1nnc(N2CCOCC2)n1-c1ccccc1 (configuration not stated) | -1.4 | 0 | i | -5 | -3
O=C(Nc1ccc(S(=O)(=O)N2CCCCC2)cc1)c1ccncc1 | -3.7 | -8 | i | 7 | -20
Cc1cccc(OCCNC(=O)c2cncc(Br)c2)c1 | -0.22 | -19 | i | -4 | -21
CN(c1ccccc1)S(=O)(=O)c1ccc(NC(=O)c2ccccc2)cc1 | 0.11 | -27 | i | 24 | -2
Cc1cc(C2=NNC(=NC3CC3)SC2)c(C)n1-c1ccccc1 | 0.53 | . | i | 18 | 4
O=C(NC(=S)NC1CCCc2ccccc21)c1ccco1 (configuration not stated) | -0.81 | . | + | 4 | 73*
Fc1ccccc1/C=C/c1ccc2ccccc2n1 | 0.41 | -23 | i | 0 | 44
Cc1cc(C)c2nc(C)cc(Nc3ccc(C(=O)N4CCOCC4)cc3)c2c1 | -0.06 | . | . | . | .
C=CCN(CC=C)CCOc1cccc(Oc2ccccc2)c1 | -0.86 | . | i | 97* | 50
O=C(CN(c1ccc2c(c1)OCCO2)S(=O)(=O)c1ccccc1)NCc1ccco1 | -0.82 | 45 | i | 92* | -22
Cc1cc2cc(CN(Cc3ccco3)S(=O)(=O)c3c(C)ccc4nsnc34)c(=O)[nH]c2cc1C | 0.6 | 20 | i | 76* | -19
CCOC(=O)c1c(C)nc2sc3c(c2c1-c1ccc(OC)cc1)NC(c1ccc(OC)cc1)NC3=O (configuration not stated) | -1.4 | -163 | i | -6 | 41
CCCN(CCC)c1nc2ccccc2nc1C(C#N)C(=O)OCCOC (configuration not stated) | -0.04 | -14 | i | 11 | 26
CCN1/C(=C/c2ccc3cc(C)ccc3[n+]2C)Sc2ccc3sccc3c21 | ? | -376 | + | 101* | 95*
Cc1cc2oc(=O)cc(CN3CCN(S(=O)(=O)c4cccs4)CC3)c2cc1C | -0.07 | -36 | i | 81* | 13
CCOc1cc(C(=O)NCCCn2ccnc2)cc(OCC)c1OCC | 0.08 | 31 | i | 54* | -11
O=C(Nc1cccnc1)c1ccccc1F | 0.7 | 29 | i | -3 | 12
O=C(NCC1CCCO1)c1ccc(NS(=O)(=O)c2ccccc2)cc1 (configuration not stated) | 1.8 | . | i | -6 | 9
